Screening data deposited in PubChem BioAssay by several laboratories.
Sampled rows, rich in hits. Any-hit rate of the full collection: about 1.8%.
GC-B act: human GC-B receptor activators, primary screen, HEK293 GC-B cells, cGMP TR-FRET, EC30 CNP. activation, % at 10 µM. AID 1920062, 2024. Atrial natriuretic peptide receptor 2 (Homo sapiens), P20594. 0.11% of 370,000 active. 0% at EC30 CNP, 100% saturating CNP;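 active means activation at 10 µM reaching about 35% in either raw or pattern-adjusted values, limit read from the data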
Myeloid diff MLP: induction of myeloid progenitor differentiation, primary screen, cell-based, flow cytometry, MLPCN library; ER-HoxA9 myeloid progenitors, lysozyme-GFP differentiation; calls only at 10 µM; 1% of 360,000 active;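 active means normalized GFP-positive differentiation at or above the plate's own cutoff, the solvent-only control mean plus 3 SD; inconclusive means no clear call, values can overlap the other calls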;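 further: cells exposed to compound for four days before flow analysis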
Exocytosis inh: LAMP-1 surface exposure blockers, TALL-104 cells – cell-based, flow cytometry, MLPCN library, primary screen; TALL-104 LAMP-1 surface exposure; cells stimulated with thapsigargin and PMA; inhibition, % at 10 µM; 0.66% of 360,000 active; AID 651702, 2012;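 active means inhibition above about 55%, limit read from the data; inconclusive means no clear call, values can overlap the other calls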
NPR1 activator: GC-A stimulated cGMP production enhancers – HEK293 GC-A cells, cGMP TR-FRET, EC30 ANP, primary screen; AID 1671463, 2021; 0% at EC30 ANP, 100% saturating ANP; activation, % at 10 µM; 0.14% of 370,000 active; Atrial natriuretic peptide receptor 1 (Homo sapiens), P16066; in the data active means activation above about 40%
Target sequence (P16066 whole entry, looked up): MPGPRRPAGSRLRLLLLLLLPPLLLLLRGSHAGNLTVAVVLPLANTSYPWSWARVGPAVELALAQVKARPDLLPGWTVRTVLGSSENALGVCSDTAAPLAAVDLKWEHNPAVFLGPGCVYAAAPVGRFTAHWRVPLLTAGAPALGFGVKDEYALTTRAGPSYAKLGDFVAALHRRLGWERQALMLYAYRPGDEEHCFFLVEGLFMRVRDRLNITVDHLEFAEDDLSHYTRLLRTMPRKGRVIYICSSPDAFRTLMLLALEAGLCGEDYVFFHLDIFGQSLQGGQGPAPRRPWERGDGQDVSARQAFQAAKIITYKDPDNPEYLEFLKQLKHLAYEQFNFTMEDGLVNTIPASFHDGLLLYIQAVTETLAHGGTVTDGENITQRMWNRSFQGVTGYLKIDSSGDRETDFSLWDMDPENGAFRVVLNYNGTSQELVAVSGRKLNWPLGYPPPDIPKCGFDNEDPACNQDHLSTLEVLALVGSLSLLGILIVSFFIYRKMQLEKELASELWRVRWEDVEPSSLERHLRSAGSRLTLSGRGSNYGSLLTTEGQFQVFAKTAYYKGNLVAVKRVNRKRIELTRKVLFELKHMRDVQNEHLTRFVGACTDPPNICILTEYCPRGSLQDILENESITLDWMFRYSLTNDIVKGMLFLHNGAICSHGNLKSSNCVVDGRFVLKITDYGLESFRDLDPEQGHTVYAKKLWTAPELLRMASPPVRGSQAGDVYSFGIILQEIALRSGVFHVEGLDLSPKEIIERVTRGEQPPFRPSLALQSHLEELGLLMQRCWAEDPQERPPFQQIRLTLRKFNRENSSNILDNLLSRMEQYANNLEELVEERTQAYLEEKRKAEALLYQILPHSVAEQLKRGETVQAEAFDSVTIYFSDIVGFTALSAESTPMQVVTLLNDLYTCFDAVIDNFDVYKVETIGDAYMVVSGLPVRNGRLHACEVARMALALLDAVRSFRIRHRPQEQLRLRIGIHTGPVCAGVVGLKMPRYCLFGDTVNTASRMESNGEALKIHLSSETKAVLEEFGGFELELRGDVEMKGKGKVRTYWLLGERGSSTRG
Myeloid diff CP1: inducers of myeloid progenitor differentiation, confirmation, cell-based, GFP/Mac1 flow cytometry, cherry pick 01; shares compounds with Myeloid diff MLP; ER-HoxA9 myeloid progenitors, GFP/Mac1 double-positive flow; calls only; 2% of 2,300 active; AID 651706, 2012;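 active means share of green or green-and-red cells above 9 and 9% in run 1 or 4 and 3% in run 2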
GFP autofluor: counter-screen for myeloid differentiation promoters: compound fluorescence. shares compounds with Myeloid diff MLP. ER-HoxA9 myeloid progenitors, no estrogen, GFP autofluorescence flow cytometry; vehicle wells 0%, positive control 100%. fluorescence response, % (test concentration not listed). 7.4% of 2,300 active;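 active means over 5% cells positive for green fluorescent reporter, or over 2% positive for both it and APC stain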;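 further: range taken on the double positive population between DMSO and positive control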
Granule exo CP1: inhibitors of lytic granule exocytosis, confirmation, TALL-104 cells, flow cytometry, Cherry Pick01. LAMP-1 externalization; stimulated with PMA plus thapsigargin. inhibition, % at 10 µM. 11% of 1,500 active. shares compounds with Exocytosis inh; in the data active means inhibition above about 60%;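 further: 0% = stimulated vehicle wells and 100% = unstimulated wells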
An asterisk follows results filed as active; i = inactive; ? = inconclusive; . = no result shown; + = active, no number.

SMILES | GC-B act | Myeloid diff MLP | Exocytosis inh | NPR1 activator | others
CC[C@H](OC(C)=O)C(C[C@H](C)N(C)C)(c1ccccc1)c1ccccc1 | -13 | . | 0 | -23
O=C(c1ccccc1)C1NC1c1ccccc1 (centres undefined) | -2 | i | -12 | 3
O=C(NCCN1CCC2(CC1)C(=O)NCN2c1ccccc1)c1cccc(F)c1 | 6 | . | . | -6
Cc1ccc(N=C(/N=C(\N)N[N+](=O)[O-])Nc2ccc(C)cc2)cc1 | 1 | i | -7 | 1 | Myeloid diff CP1=i;GFP autofluor=1
Cc1ccc2c(c1)CC1(CN2C)C(=O)NC(=O)N(c2ccc(C)c(C)c2)C1=O (centres undefined) | 1 | i | -1 | 1
C#CCOc1ccc2c(c1)c(C(C)=O)c(C)n2Cc1ccccc1 | 12 | i | 60* | 18 | Granule exo CP1=-4
O=C(NCCN1CCC2(CC1)C(=O)NCN2c1ccccc1)c1ccc(F)c(F)c1 | -11 | . | . | -4
O=c1[nH]c(=S)[nH]c(O)c1N=Nc1ccc2c(c1)OCO2 | -14 | i | -5 | -14
O=[N+]([O-])c1ccc(C(c2ccc([N+](=O)[O-])cc2)c2ccc([N+](=O)[O-])cc2)cc1 | 1 | + | -8 | -11
COC(=O)C1=C(c2ccc(Cl)c(C(F)(F)F)c2)C[C@@H]2CC[C@H]1N2C(=O)N1CCCC1 | -2 | i | -4 | -3 | Myeloid diff CP1=i;GFP autofluor=0
COc1ccc(C2C(C(=O)N3CCC4(CC3)OCCO4)c3cc(OC)c(OC)cc3C(=O)N2C)cc1 (centres undefined) | 1 | i | 5 | 2 | Myeloid diff CP1=i;GFP autofluor=0
CCOC(=O)[C@]12Cc3cc(Cl)ccc3[C@H]1N(Cc1ccccc1)C(=O)c1cc(OC)ccc12 | -14 | i | 14 | -19
COC(=O)[C@]1(C)C[C@H]1[C@H](NP(=O)(c1ccccc1)c1ccccc1)c1ccccc1 | -20 | i | 1 | -16 | Myeloid diff CP1=i;GFP autofluor=0
CCOC(=O)[C@]12Cc3cc(OC)ccc3[C@H]1N(C1CCCCC1)C(=O)c1ccccc12 | -13 | ? | 67* | -7 | Granule exo CP1=-10
Cc1cc(O)c2c(c1)C(=O)[C@@]13C(=C2O)C(=O)[C@H]2C(O)[C@@H]1[C@H]1C(O)[C@@H]3C(=O)C3=C(O)c4c(O)cc(C)cc4C(=O)[C@@]312 (some centres undefined) | -2 | . | . | 2
CN(c1ccc(O)cc1)c1ccc([N+](=O)[O-])c2nonc12 | -4 | + | -32 | -2 | Myeloid diff CP1=i;GFP autofluor=4
CCc1ccc(NC(=O)C(C)OC(=O)c2c(C)nn(Cc3ccccc3)c2Cl)cc1 (centres undefined) | 5 | i | 2 | 3
Oc1cc2c(cc1CN1CCN(c3ccc(F)cc3)CC1)OCO2 | 1 | i | 23 | 4
Cn1cc(P(=S)(c2ccccc2)c2ccccc2)c2ccccc21 | -16 | . | . | -6
COc1ccc2ccc(O)c(CN3CC=C(c4ccccc4)CC3)c2c1 | -6 | i | 92* | -4 | Granule exo CP1=17
OCCCCO | -4 | i | -2 | -2
CCOC(=O)[C@]12Cc3cc(Cl)ccc3[C@H]1N(C1CCCCC1)C(=O)c1ccccc12 | . | ? | 83* | . | Granule exo CP1=8
COc1ccc(-c2ccc3c(c2)CN(c2cccc(Cl)c2)Cc2cnnn2-3)cc1 | -8 | i | 88* | 8 | Granule exo CP1=-12
Clc1cccc(N2Cc3cc(-c4ccccc4)ccc3-n3nncc3C2)c1 | -4 | i | 99* | 0 | Granule exo CP1=-13
Cc1cc(C)cc(N2C(=O)NC(=O)/C(=C\C=C\c3ccco3)C2=O)c1 | 19 | i | 50 | 29
SMILES | GC-B act | Myeloid diff MLP | Exocytosis inh | NPR1 activator | others
C1=C(c2c[nH]c3ccccc23)CCNC1 | -11 | . | . | -6
COC(=O)C1=C(c2ccc(OC(F)(F)F)cc2)C[C@@H]2CC[C@H]1N2C(=O)NCCO | 6 | i | -2 | 2
O=c1[nH]c(=S)[nH]c(O)c1N=Nc1ccc2c(c1)OCCO2 | -15 | + | -4 | -12 | Myeloid diff CP1=i;GFP autofluor=0
CN1CCC(c2c[nH]c3ccc(O)cc23)CC1 | -4 | i | 6 | -3
CC1CCCC(C)N1/N=C/c1c[nH]c2ccc(Br)cc12 (centres undefined) | -13 | i | 6 | -11 | Myeloid diff CP1=i;GFP autofluor=2
O=C(CCc1ccccc1)N1Cc2cc(N3CCOCC3)ccc2-n2nncc2C1 | -1 | i | -4 | -3
OC1CN2CCC(O)C2C(O)C1O (centres undefined) | 2 | . | . | 1
Cc1ccccc1CC(=O)N(CCN(C)C)CC1CCCN(Cc2ccccc2F)C1 (centres undefined) | 1 | i | 62* | -2 | Granule exo CP1=-5
FC(F)(F)Oc1ccc(C2NCc3ccccc3-n3cccc32)cc1 (centres undefined) | -17 | i | 59* | -19 | Granule exo CP1=-15
COc1ccc(C2=NCC(=O)N(CC(=O)NCc3ccco3)c3sc4c(c32)CCCC4)cc1 | -9 | i | 5 | -20 | Myeloid diff CP1=i;GFP autofluor=1
Fc1ccccc1N1CCN(Cc2ccc3c(c2)OCO3)CC1 | 1 | i | -1 | 2 | Myeloid diff CP1=i;GFP autofluor=0
CC(=O)c1c(C)n(CCCOC(C)C)c2ccc(O)cc12 | 5 | i | -1 | 11
Cc1cc(N2CCNC[C@H]2C)ccc1N1CC[C@@H](O)C1 | -6 | . | . | 0
O=c1[nH]c(=O)n(-c2ccc(F)cc2)c(O)c1/C=C1\C=Nc2ccccc21 | -1 | i | 56* | 17 | Granule exo CP1=-3
CC(C)(C)n1nnnc1C1CN=C(c2ccccc2)c2ccccc2N1 (centres undefined) | 4 | . | . | 1
COC(=O)C1=C(c2cc3ccccc3s2)C[C@@H]2CC[C@H]1N2C(=O)NCC1CC1 | -1 | i | -5 | -4 | Myeloid diff CP1=i;GFP autofluor=0
CCCCCN1C(=O)c2cc(OC)ccc2[C@@]2(C(=O)OCC)Cc3cc(Cl)ccc3[C@@H]12 | -22 | ? | 63* | -23 | Granule exo CP1=0
OCC[n+]1c2ccccc2nc2ccc(N3CCOCC3)cc21 | -18 | + | -4 | -28 | Myeloid diff CP1=i;GFP autofluor=1
CN(C(=O)Cc1ccc(Cl)c(Cl)c1)C(CN1CCCC1)c1cccc(OCC(=O)O)c1 (centres undefined) | 3 | i | -1 | 2
CCCN1CCc2cc(O)cc3c2[C@H]1Cc1ccc(O)c(O)c1-3 | -2 | i | 65* | -3 | Granule exo CP1=-13
